Screening data from PubChem BioAssay.
IDE exosite FP = exo-site inhibitors of human IDE, primary screen, biochemical, fluorescence anisotropy, probe displacement; z-score at 20 µM; purified IDE, FL-6b probe fluorescence polarization; stronger effect = lower value; AID 1259349, 2017; 6.3% of 17,000 active;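 active = z-score of -3 or lower, meaning strong loss of probe binding signal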;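 also: His-tagged human IDE residues 42-1019 made in E. coli with 30 nM FL-6b probe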
Large screens that a line does not name were inactive. The sample as a whole holds a higher share of hits than the screen did.

CCCC(=O)N1CC2(C1)CN(Cc1cccnc1)[C@@H](CO)c1[nH]c3cc(OC)ccc3c12	none
COCC#Cc1ccc([C@H]2[C@H]3CN(C(=O)C4CCC4)CC(=O)N3[C@H]2CO)cc1	none
COc1ccccc1CNC(=O)C[C@@H]1C=C[C@@H](NC(=O)CC2CC2)[C@@H](CO)O1	none
COc1cccc(C#Cc2ccc([C@H]3[C@H](CO)N4C(=O)CN(C(C)=O)C[C@@H]34)cc2)c1	IDE exosite FP -5.4
N#C[C@@H]1[C@H](c2ccccc2C2=CCCC2)[C@H](CO)N1C(=O)Cc1ccncc1	none
N#Cc1ccc(-c2ccc([C@H]3[C@@H](CO)N4C(=O)CN(C(=O)C5CCCC5)C[C@H]34)cc2)cc1	none
O=C(NC1CCCC1)N1CCCCN2[C@H](CO)[C@H](c3ccc(/C=C/c4ccccc4)cc3)[C@@H]2C1	IDE exosite FP -9.7
N#C[C@@H]1[C@H](c2ccccc2)[C@@H](CO)N1C(=O)Nc1cccc(F)c1	none
CC(=O)N1CC(=O)N2[C@@H](CO)[C@@H](c3ccc(C#Cc4cccnc4)cc3)[C@@H]2C1	IDE exosite FP -3.9
N#C[C@@H]1[C@H](c2ccc(C#Cc3ccccc3F)cc2)[C@@H](CO)N1C(=O)c1cccnc1	IDE exosite FP -4
CCCNC(=O)N1CC2(C1)[C@H](c1ccccc1)[C@@H](CO)N2CC1CCOCC1	none
CC(C)CC#Cc1ccc([C@@H]2[C@H](CO)N3CCCCN(C(=O)c4ccc5c(c4)OCO5)C[C@@H]23)cc1	none
Cc1cccc(-c2ccc([C@@H]3[C@H]4CN(CCC(F)(F)F)CCCCN4[C@H]3CO)cc2)c1	none
CN(C)CC#Cc1ccc([C@H]2[C@@H](CO)N3CCCCN(C(=O)Nc4ccc(F)cc4)C[C@@H]23)cc1	none
O=C(CN1CCOCC1)N1CCCCN2[C@H](CO)[C@H](c3ccc(-c4ccccc4F)cc3)[C@H]2C1	none
O=C(Nc1ccc(F)cc1)N1CC(=O)N2[C@H](CO)[C@H](c3ccc(-c4ccccc4)cc3)[C@@H]2C1	none
C/C=C/c1ccc([C@@H]2[C@@H](CN(CC)C(=O)CN(C)C)N(C(C)=O)[C@H]2CO)cc1	none
C[C@H](O)C#Cc1ccc([C@@H]2[C@@H](CO)N3CCCCN(C(=O)c4ccncc4)C[C@H]23)cc1	none
Cc1ccccc1-c1ccc([C@H]2[C@H](CO)N3C(=O)CN(C(=O)Nc4cccc(F)c4)C[C@@H]23)cc1	IDE exosite FP -3
CN(C)CC(=O)N1[C@H](CO)[C@H](c2ccccc2-c2ccc(C(=O)N(C)C)cc2)[C@@H]1C#N	none
N#C[C@H]1[C@@H](c2ccc(-c3cccnc3)cc2)[C@@H](CO)N1C(=O)C1CCOCC1	IDE exosite FP -3
O=C1CN(S(=O)(=O)c2ccccc2)C[C@@H]2[C@@H](c3ccc(Br)cc3)[C@@H](CO)N12	none
COc1ccc2c3c([nH]c2c1)[C@H](CO)N(Cc1ccccn1)CC31CCN(C(C)=O)CC1	none
CS(=O)(=O)Nc1ccc2c(c1)[C@@H]1C[C@@H](CC(=O)NCCc3ccccc3)O[C@H](CO)[C@@H]1O2	none
CC(=O)N1CCCCN2[C@H](CO)[C@H](c3ccc(-c4cccc(C)c4)cc3)[C@@H]2C1	none
O=C(C[C@@H]1CC[C@H]2[C@@H](COC[C@@H](O)CN2C(=O)c2cccnc2)O1)NCC1CC1	none
Cc1cccc(-c2ccc([C@@H]3[C@@H](CO)N4CCCCN(C(=O)c5cccnc5)C[C@@H]34)cc2)c1	IDE exosite FP -3.3
CN1C(=O)c2cc(NC(=O)c3cccc(C(F)(F)F)c3)ccc2OC[C@H]2O[C@@H](CC(=O)NCCN3CCCC3)CC[C@H]21	none
C[C@@H](NC(=O)C[C@@H]1CC[C@H]2[C@H](COc3ccc(NS(=O)(=O)c4ccc(Cl)cc4)cc3C(=O)N2C)O1)c1ccccc1	none
Cc1ccccc1S(=O)(=O)N1C[C@H](O)COC[C@@H]2O[C@@H](CC(=O)N3CCCCC3)CC[C@H]21	none
COc1ccccc1C#Cc1ccc([C@@H]2[C@H](C#N)N(C(=O)C3CCC3)[C@H]2CO)cc1	IDE exosite FP -7.1
CN1C(=O)c2cc(NC(=O)c3cccc(C(F)(F)F)c3)ccc2OC[C@@H]2O[C@H](CC(=O)NCCN3CCCC3)CC[C@@H]21	none
O=C(C[C@@H]1C[C@H]2c3cc(NS(=O)(=O)c4ccccc4)ccc3O[C@H]2[C@H](CO)O1)NCC(F)(F)F	none
COCC#Cc1ccc([C@H]2[C@H](CO)N3CCCCN(S(=O)(=O)c4ccc(OC)cc4)C[C@@H]23)cc1	none
CC(C)NC(=O)N1CC(=O)N2[C@H](C1)[C@H](c1ccc(/C=C/c3ccccc3)cc1)[C@@H]2CO	IDE exosite FP -3.8
CO[C@H]1CN(C)C(=O)c2cc(NC(=O)c3cnccn3)ccc2OC[C@H](C)NC[C@@H]1C	none
COc1ccc2c3c(n(C)c2c1)[C@H](CO)N(C(=O)c1ccc(F)cc1)CC31CN(CC2CCOCC2)C1	none
COCC(=O)N(C[C@H]1N[C@@H](CO)[C@@H]1c1ccc(-c2cccnc2)cc1)C(C)C	none
CC(C)NC(=O)N1CCCCN2[C@H](CO)[C@@H](c3ccc(C#Cc4ccccc4)cc3)[C@@H]2C1	IDE exosite FP -7.45
C[C@H]1CN([C@@H](C)CO)C(=O)Cc2cc(NC(=O)C3CC3)ccc2O[C@H]1CN(C)S(=O)(=O)c1cn(C)cn1	none
O=C(NC1CCCCC1)N1CC(=O)N2[C@@H](CO)[C@@H](c3ccc(-c4ccccc4)cc3)[C@@H]2C1	IDE exosite FP -3.7
CN(C)CC(=O)N1[C@@H](C#N)[C@H](c2ccccc2-c2cccc(C(=O)N(C)C)c2)[C@@H]1CO	none
O=C(NC1CCCCC1)N1CC(=O)N2[C@H](CO)[C@@H](c3ccc(-c4ccccc4)cc3)[C@H]2C1	IDE exosite FP -5.2
OC[C@H]1[C@@H](c2ccc(C#Cc3ccccc3)cc2)[C@@H]2CN(CC3CCOCC3)CCCCN12	IDE exosite FP -5.38
C[C@@H]1CN([C@H](C)CO)C(=O)c2cc(C#Cc3ccccc3)cnc2O[C@@H]1CN(C)C(=O)c1ccccc1	none
O=C(NCCN1CCCC1)c1cc2c(c(-c3cccc(C4=CCCC4)c3)n1)[C@@H](CCO)N(CC1CC1)C2	none
CN(C)C(=O)c1ccc(-c2ccc([C@@H]3[C@@H](CO)N4CCCCN(Cc5ccncc5)C[C@H]34)cc2)cc1	none
Cn1cnc(S(=O)(=O)N2CCCCN3[C@@H](CO)[C@H](c4ccc(-c5ccccc5F)cc4)[C@@H]3C2)c1	none
COc1cccc(C#Cc2ccc([C@@H]3[C@H]4CN(C(=O)c5ccncc5)CC(=O)N4[C@H]3CO)cc2)c1	none
CO[C@H]1CC[C@H]2CCOc3c(C#N)cccc3C(=O)N(C)CCCC(=O)N(C)C[C@@H]1O2	none
O=C(Nc1ccc(F)cc1)N1CC(=O)N2[C@@H](CO)[C@@H](c3ccc(-c4ccc(F)cc4)cc3)[C@@H]2C1	none
CC(C)NC(=O)Nc1ccc2c(c1)C(=O)N(C)[C@@H]1CC[C@H](CC(=O)NCc3ccc(F)cc3)O[C@H]1CO2	none
